# Assay results reported in PubChem BioAssay AID1345083 (National Center for Advancing Translational Sciences (NCATS), 2018).
# The whole screen tested about 94,000 compounds, of which about 6,200 (6.6%) were called active. Another 31% or so got no clear call; they are omitted. Many of the other results were omitted from the sample, so actives are more common in it than they were. Values without a mark were called inactive. Calls follow the shape of the dose curve; as a rule, active = well fitted inhibition curve with a large enough effect; inconclusive = small, poorly fitted or top-dose-only effect; inactive = flat fitted curve, though single readings scatter.
# Test: Cytotoxic Profiling in HEK 293 Cell Line of Diverse Libraries Using Quantitative High-Throughput Screening; also: nearly all actives have a fitted effect of over 60% in size
# Details: HEK 293 viability, ATP luminescence (CellTiter-Glo), 48-72 h; series mostly up to 115 µM; activity change, negative = cytotoxicity: at the top concentration
# How it was run: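 HEK 293 seeded at 250 cells/well receive compound via pintool. After 48 or 72 hr at 37 degree Celsius, 5% CO2 and 95% humidity, CellTiter-Glo is dispensed and luminescence read following 10 min at room temperature.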
# % is scaled to controls: 0 for no effect and ±100 for the full control effect; potency is read from the fitted curve at half-maximal effect.
Structure (SMILES),"activity change, negative = cytotoxicity",outcome,Potency
CC(c1ccon1)N(C)Cc1cnc(S(=O)(=O)C(C)C)n1Cc1ccccc1F (stereo not given),-13.1%,,
NS(=O)(=O)c1ccc(F)c(C(=O)NCc2noc(-c3ccco3)n2)c1,-23.5%,,
COc1ccc(CN2CCc3ncc(C(=O)Nc4ccccc4C)n3CC2)cn1,,inactive,
O=C(Cc1cccnc1)NC1CC(=O)N(Cc2cccc3ccccc23)C1 (stereo not given),-12.1%,,
O=C(c1cccc(O)c1)N1CCNc2cnc(Nc3cccc(F)c3)nc2C1,,,100 µM (active)
Cc1ccccc1C(=O)NCc1c[nH]c2ncccc12,-4.04% [at 172 µM],,
O=C(NC1CCc2nnc(C3CC3)n2CC1)c1ccco1 (stereo not given),-27.7%,,
CNC(=O)c1cc(C)nc2onc(C3CCN(C(=O)c4ccc(C)cc4)CC3)c12,-0.605%,,
Cn1ncc2c(C(=O)Nc3ccc(F)cc3)cc(-c3ccc(Cl)cc3Cl)nc21,0.727%,,
COc1ccc2cc(-c3[nH]ncc3CN3CCN(c4cccc(C)n4)CC3)ccc2c1,,,20 µM (active)
Cc1cc(C(=O)N2CCCCC2c2noc(COc3ccc(F)cc3)n2)nn1C (stereo not given),-29.3%,,
O=C(Cc1cccc(F)c1)N1CCCC(Cc2nncn2-c2ccccc2)C1 (stereo not given),-7.97%,,
CCn1cnnc1CC1CCN(C(=O)c2cc(-c3ccc(F)cc3)nc3ccccc23)CC1,-31.2%,,
CCCN1CCN(C(=O)C2CCCN(c3cnn(Cc4ccccc4)c(=O)c3)C2)CC1 (stereo not given),4.03%,,
CN(Cc1ccccc1)Cc1ccc(F)cc1,3.55% [at 230 µM],,
CCOc1ccc(-c2cc3c(=O)n(CCNC(=O)c4ccc(OC)cc4C)ccn3n2)cc1,-42.3%,,
O=S(=O)(c1ccccc1)N1CCN(c2ccnc3ccnn23)CC1,-19.4%,,
O=C(c1ccccc1F)N1CCC(c2nn(-c3ccc(Cl)cc3)c(=O)[nH]2)CC1,,,79.4 µM (active)
O=C(c1ccccc1F)N1CCC2(CC1)N(c1ccccc1)C(=O)CS2(=O)=O,1.12%,,
CC(=O)N1CCC(NC[C@@H]2C=C(C)[C@H](Cc3nc4ccccc4n3C)C[C@H]2C(C)C)CC1,-23.7%,,
O=C(c1cccc(Br)c1)N1CCN(C2CCN(Cc3ccccn3)C2=O)CC1 (stereo not given),-2.68%,,
N#Cc1ccc(S(=O)(=O)N2CC(n3cc(C(=O)NCc4ccccc4)nn3)C2)cc1,,,50.1 µM (active)
CCN(CC)C(=O)C(NC(=O)c1ccc(OC)cc1)C1CCN(C(=O)c2ccc(F)cc2)CC1 (stereo not given),-3.47%,,
O=C(CC1CCCC1)N1CCOc2ccc(CN3CCCCC3)cc2C1,-22.3%,,

Structure (SMILES),"activity change, negative = cytotoxicity",outcome,Potency
Cc1nc(C)c(C(=O)N2CCC(Oc3ccccc3-c3nc(-c4ccccc4)no3)C2)s1 (stereo not given),,,28.2 µM (active)
COc1ccc(-c2nc(C3CC3)nc3c2CCN([S+](=O)([O-])c2ccccc2)CC3)cc1,-25.8%,,
Cc1cc(C)n(CC(=O)N2CCCC3(C2)Nc2cccnc2NC3=NC2CCCC2)n1 (stereo not given),-12.2%,,
COc1ccc2[nH]c(C(=O)N[C@@H]3CN(S(C)(=O)=O)C[C@H]3CN(C)C)cc2c1,3.78%,,
COc1ccccc1C(=O)NCC1Cn2cccc2C(=O)N1Cc1cccnc1 (stereo not given),-6.07%,,
CC(=O)N1CCC(N[C@H]2C[C@@H](Cc3cc(CN(C)c4ccccc4)on3)C2(C)C)CC1,,,70.8 µM (active)
CCc1nc(-c2c3n(c(=O)n(CC(=O)Nc4cccc(Cl)c4C)c2=O)CCCC3)no1,,inactive,
COc1ccc(N2CC(COc3ccccc3)Oc3ncccc3[S+]2(=O)[O-])cc1 (stereo not given),-26% [at 57.5 µM],,
COc1ccc(CCC(=O)N2CCCC(n3c(C)cnc3C3CCOCC3)C2)cc1 (stereo not given),-23.1%,,
Cn1ncc2c(C(=O)NCc3ccccc3)cc(-c3ccc(C(F)(F)F)cc3)nc21,,,79.4 µM (active)
Cc1nccn1CC(=O)NCC1CCN(c2cc(-c3ccccc3)[nH]n2)CC1,0.823%,,
COc1cccc(C(=O)N2CCN(c3nccc(Nc4ccccc4OC)n3)CC2)c1,-63.1%,,
Fc1ccc(Cc2nc3nccc(-c4cc5ccccc5o4)n3n2)cc1,-0.828%,,
CN1C(=O)C(CC(=O)NCc2ccccc2F)Sc2ncccc21 (stereo not given),,inactive,
CC(=O)Nc1ccc(-c2c(-c3ccc4c(c3)OCO4)nn(-c3cc(C)ccc3C)c2OC(C)=O)cc1,,,39.8 µM (active)
O=C1NC2(Cc3ccccc31)CN(Cc1cscn1)C2,,inactive [at 172 µM],
CCCc1nn(-c2cccc(F)c2)c(OC(C)=O)c1-c1ccc(NC(C)=O)cc1,-31.7%,,
COc1ccc(NC(=O)[C@@H]2C[C@@H](c3ccc(F)cc3)N(CCOc3ccccc3)C2)cn1,,,39.8 µM (active)
CCOc1ccccc1NC(=O)Cn1c(=O)n(-c2ccccc2)c(=O)c2c1cc(C)n2C,-1.28%,,
Cc1nc(CC(=O)N2C[C@@H](CN3CCCCCC3)[C@@H](CO)C2)cs1,-2.94%,,
Cc1cccc(C(=O)N2C[C@@H](F)C[C@H]2C(=O)N2CCCCC2)c1,1.93%,,
O=C(C1CCN([S+](=O)([O-])c2cccs2)CC1)N1CCC(c2nc3ncccc3[nH]2)CC1,-26%,,
Cc1ccc2[nH]c(CCCn3cc(-c4nccn4C)nn3)nc2c1C,-2.12%,,
COc1ccc(C2Cn3nnc(C(=O)N4CCC(C(=O)NCc5ccc(C)cc5)CC4)c3CO2)cc1 (stereo not given),-5.15%,,

Structure (SMILES),"activity change, negative = cytotoxicity",outcome,Potency
O=C(Nc1ccc(Cl)cc1)C1CCN(C(=O)c2ncn3c2COC(c2ccc(F)cc2)C3)CC1 (stereo not given),-27.3%,,
O=C1NCCCCCCN(Cc2ccncc2)[C@@H]2CN(C(=O)NCCc3ccccc3)CC[C@@H]12,-3%,,
COc1ccc2c(c1)OCC(C(=O)N1CCCN(c3ncccn3)CC1)C2 (stereo not given),,inactive,
CC(=O)Nc1cccc(-c2nnc3n2CCCC3)c1,24.3%,,
CC(C)C(=O)Nc1ccc(C2(C(=O)NCCN3CCCCC3)CCCCC2)cc1,,inactive,
CC(=O)N1CCC(N2CCC[C@H]2c2nc(-c3ccc(-c4cncnc4)nc3)no2)CC1,-10.2% [at 172 µM],,
O=C(NCc1nnc2ccccn12)C1NCCc2[nH]cnc21 (stereo not given),0.78%,,
CN1C[C@H](NCc2nccn2C)CCC[C@@H](C(=O)NC2CC2)CC1=O,-8.8% [at 172 µM],,
Cn1cc(CN2CCOC[C@H](Oc3ccc(S(C)(=O)=O)cc3)C2)c2ccccc21,,,50.1 µM (active)
COCC1CN(C(=O)c2ccc(C#N)cc2)CC12CCOCC2 (stereo not given),4.38%,,
Cc1ccc(C2Cn3cnc(C(=O)N4CCC(C(=O)NCCC(C)C)CC4)c3CO2)cc1 (stereo not given),10.4%,,
COc1ccccc1CNC(=O)c1nn(CC2CC2)c2c1CNCC2,-11%,,
COc1ccc(CN2CCC3(CC2)Cc2ccccc2CNC3=O)cn1,-2.09%,,
COCc1ccc2c(c1)c(OC(C)(C)C(=O)N1CCN(C)CC1)nn2Cc1cccnc1,,inactive [at 172 µM],
O=C(NCC1CCOCC1)Nc1cccc(Cl)c1,10.7%,,
O=C(NC1CC1)[C@@H]1C[C@H](Oc2ccccc2)CN1C(=O)CN1CCCCCC1,-5%,,
O=C(Nc1ccccc1)N1CCc2nc(-c3ccccc3)nc(-c3ccc(Cl)cc3)c2C1,-24.8%,,
O=C(Nc1cccc(C(F)(F)F)c1)O[C@@H]1CO[C@H]2[C@@H]1OC[C@@H]2Nc1nccc(-c2ccc3c(c2)OCO3)n1,,,50.1 µM (active)
COCCN1C(=O)[C@@H]2C[C@@H](CN2C(=O)Nc2ccccc2)Oc2ccccc21,-6.62% [at 172 µM],,
COC1CCC(C(=O)N2CCC3(CC2)OC(=O)N(Cc2ccccc2)C3(C)c2ccccc2)CC1 (stereo not given),,inactive,
COc1cccc(CNC(=O)Cn2ccn3nc(-c4ccc(F)cc4)c(CO)c3c2=O)c1,-4.92%,,
Cc1ccc(C(=O)N2CCC(c3nn(-c4ccccn4)c(=O)[nH]3)CC2)cc1,-27.8%,,
O=C(c1ccc(F)cc1)N1CCC(N2CC3CC(C2)[C@H]2CCCC(=O)N2C3)CC1 (stereo not given in full),5.13%,,
Cc1nnc(-c2cc(-c3ccccc3)ccn2)n1CCc1ccccc1,,,89.1 µM (active)

Structure (SMILES),"activity change, negative = cytotoxicity",outcome,Potency
COCc1nc(-c2ccc(NC(=O)Cn3nc4c(cc3=O)CCCC4)cc2)n[nH]1,-7.47%,,
N#Cc1cccc(CN2CCCN(S(=O)(=O)c3ccccc3)CCC(=O)NCC2)c1,-29.8%,,
NCc1ccccc1-c1ccc(F)cc1,-28.9% [at 172 µM],,
COc1ccc2nc([C@H]3CCN(Cc4ccc(NC(C)=O)cc4)C3)[nH]c2c1,-26.9% [at 172 µM],,
Cc1ccccc1C(=O)N1CCN(c2nccc(Nc3ccccc3Cl)n2)CC1,,,35.5 µM (active)
Cc1noc(C)c1[S+](=O)([O-])NC1CCN(Cc2cccc(-c3ccc(F)c(F)c3)c2)CC1,,,25.1 µM (active)
COc1ccccc1-c1onc(C)c1C(=O)NCCC(c1ccccc1)c1ccccc1,,,25.1 µM (active)
CC(C)S(=O)(=O)N1CCC(OCc2noc(C3CCCO3)n2)CC1 (stereo not given),0.452%,,
COc1ccc(-c2cc(N3CCCC(NC(=O)c4cccc(Cl)c4)C3)n[nH]2)cc1 (stereo not given),,,44.7 µM (active)
O=C(NC1CC1)c1ccc(CC2CCN(C(=O)c3ccccn3)CC2)cc1,-25.9%,,
CC(=O)c1c(C)nn(CC(=O)N2CCC(c3cc(C(C)C)n[nH]3)CC2)c1C,2.16%,,
CC1=C[C@@H](CNC2CCN(C)CC2)[C@H](C(C)C)C[C@H]1Cc1nc2ccccc2[nH]1,,,28.2 µM (active)
COCCOCc1nc(C2CCN(C(=O)c3ccncc3)CC2)no1,-0.248%,,
c1cncc(-c2cnc([C@@H]3COCCN3Cc3cnc4ccccc4c3)[nH]2)c1,,inactive,
CC(=O)N1CCc2[nH]cnc2C12CCN(C(=O)c1ccc(C)c(C)c1)CC2,-17.9%,,
CCOc1ccccc1C(=O)N1CCC(N2CC3CC(C2)[C@H]2CCCC(=O)N2C3)CC1 (stereo not given in full),-0.534%,,
COc1ccc(CN2CCC3(COc4ncccc4[S+](=O)([O-])N3)C2)cc1 (stereo not given),-6.89%,,
O=C1Cc2c(-c3ccc(Oc4ccccc4)cc3)n[nH]c2CN1CCc1ccncc1,,,79.4 µM (active)
Cc1ccc(-c2ccc3nnc(CNC(=O)c4cccnc4)n3n2)cc1C,-0.42%,,
CC(C)CC(=O)N1CCC(Oc2ccccc2-c2nc(C3CCOCC3)no2)C1 (stereo not given),,inactive,
O=C(CCC[C@@H]1[C@H]2CCCN3CCC[C@@H](CN1C(=O)c1cccnc1)[C@@H]23)NCCCc1ccccc1,-21.4%,,
O=C(NCC1CCNCC1)c1ccc(C2CCNC2)cc1 (stereo not given),-14.4%,,
Cc1ccc(NC(=O)c2nnn3c2COC(c2ccc(F)cc2)C3)c(Br)c1 (stereo not given),,inactive,
